We go through 15 compounds from PubChem BioAssay (NCATS).

Assay [1] is described as follows: qHTS of pediatric cancer cell lines to identify multiple opportunities for drug repurposing: Primary screen for BT-12 cells (AID 1347101). Note: nearly all actives have a fitted effect of over 25% in size. Note: potency is the fitted concentration of half-maximal effect. An outline of the steps:
(§1)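 Cells (500-1,000/well) rested 5 h, then received compounds for 48 h; metabolically active cells were measured by CellTiter-Glo luminescence. Final concentrations spanned up to 46 µM (MIPE, 11-point) or 0.59 nM-46 µM (NPC, 8-point) in primary screens, 11-point in follow-ups.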

A short description of assay [2]: qHTS of pediatric cancer cell lines to identify multiple opportunities for drug repurposing: Primary screen for Rh18 cells (AID 1347102). Note: nearly all actives have a fitted effect of over 65% in size. Note: potency is the fitted concentration of half-maximal effect. An outline of the steps:
as §1

The nature of assay [3]: qHTS of pediatric cancer cell lines to identify multiple opportunities for drug repurposing: Primary screen for OHS-50 cells (AID 1347103). Note: nearly all actives have a fitted effect of over 40% in size. Note: potency is the fitted concentration of half-maximal effect. An outline of the steps:
as §1

A short description of assay [4]: qHTS of pediatric cancer cell lines to identify multiple opportunities for drug repurposing: Primary screen for RD cells (AID 1347104). Note: nearly all actives have a fitted effect of over 55% in size. Note: potency is the fitted concentration of half-maximal effect. Put shortly: (§2)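 Phenotypic viability qHTS, 48 h compound exposure, CellTiter-Glo luminescence read-out; multi-concentration dosing so that potency and efficacy derive directly from the primary screen's curves.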
For orientation: Quantitative high-throughput screening tests each substance at several concentrations.

Assay [5] in a line: qHTS of pediatric cancer cell lines to identify multiple opportunities for drug repurposing: Primary screen for Rh30 cells (AID 1347107). Note: nearly all actives have a fitted effect of over 75% in size. Note: potency is the fitted concentration of half-maximal effect. Put shortly:
as §1

Assay [6] in a line: qHTS of pediatric cancer cell lines to identify multiple opportunities for drug repurposing: Primary screen for Rh41 cells (AID 1347108).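 For activity change, negative = cytotoxic: luminescence drop marks cytotoxic hits.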 Note: nearly all actives have a fitted effect of over 70% in size. Note: potency is the fitted concentration of half-maximal effect. Put shortly:
as §2

Assay [7] in a line: qHTS of pediatric cancer cell lines to identify multiple opportunities for drug repurposing: Primary screen for MG 63 (6-TG R) cells (AID 1347105). Note: nearly all actives have a fitted effect of over 50% in size. An outline of the steps: as §2
Assay [8] can be described thus: qHTS of pediatric cancer cell lines to identify multiple opportunities for drug repurposing: Primary screen for control Hh wild type fibroblast cells (AID 1347106).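 For activity change, negative = cytotoxic: a drop in luminescence marks cytotoxicity and a rise apparent proliferation.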 Note: nearly all actives have a fitted effect of over 55% in size. Note: potency is the fitted concentration of half-maximal effect. Put shortly: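 Viability after 48 h compound treatment at 37C, 500-1,000 cells/well, read as ATP luminescence with CellTiter-Glo. Primary screens used 11-point (MIPE, 0.78 nM-46 µM) or 8-point (NPC, 0.59 nM-46 µM) final concentrations; follow-up screens used 11-point dilutions.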

Assay [9] can be described thus: qHTS of pediatric cancer cell lines to identify multiple opportunities for drug repurposing: Confirmatory screen for NB1643 cells (AID 1347109). Note: nearly all actives have a fitted effect of over 45% in size. Note: potency is the fitted concentration of half-maximal effect. Put shortly:
as §1

Assay [10] in a line: qHTS of pediatric cancer cell lines to identify multiple opportunities for drug repurposing: Confirmatory screen for A673 cells (AID 1347110).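 Note: cells exposed to compound for 48 h before the viability read; nearly all actives have a fitted effect of over 65% in size.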 Note: potency is the fitted concentration of half-maximal effect. Put shortly:
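Cells plated at 500-1,000/well were treated five hours later with multi-point dilutions up to 46 µM final. After two days, CellTiter-Glo was added and luminescence read.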

A short description of assay [11]: qHTS of pediatric cancer cell lines to identify multiple opportunities for drug repurposing: Confirmatory screen for BT-12 cells (AID 1347112). Note: nearly all actives have a fitted effect of over 55% in size. Note: potency is the fitted concentration of half-maximal effect. Put shortly:
as §1

Assay [12] is described as follows: qHTS of pediatric cancer cell lines to identify multiple opportunities for drug repurposing: Confirmatory screen for LAN-5 cells (AID 1347113). Note: nearly all actives have a fitted effect of over 65% in size. Note: potency is the fitted concentration of half-maximal effect. An outline of the steps: as §1
Assay [13] can be described thus: qHTS of pediatric cancer cell lines to identify multiple opportunities for drug repurposing: Confirmatory screen for BT-37 cells (AID 1347117). Note: nearly all actives have a fitted effect of over 55% in size. Note: potency is the fitted concentration of half-maximal effect. The note with it: BT-37 pediatric cancer cells, viability; activity change, negative = cytotoxic: at 45.9 µM (top of the series). An outline of the steps: as §1
A short description of assay [14]: qHTS of pediatric cancer cell lines to identify multiple opportunities for drug repurposing: Confirmatory screen for control Hh wild type fibroblast cells (AID 1347121). Note: nearly all actives have a fitted effect of over 70% in size. Note: potency is the fitted concentration of half-maximal effect. Put shortly: as §1
Assay [15] can be described thus: qHTS of pediatric cancer cell lines to identify multiple opportunities for drug repurposing: Confirmatory screen for SK-N-MC cells (AID 1347111).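 Note: potency is the fitted concentration of half-maximal effect; cells exposed to compound for 48 h before the readout; nearly all actives have a fitted effect of over 70% in size.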 An outline of the steps:
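Seed 500-1,000 cells/well; rest 5 h at 37 degrees C. Pin-transfer compounds, 11-point titration. Incubate 48 h. Add CellTiter-Glo, 15 min RT, read luminescence.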

Assay [16] can be described thus: qHTS of pediatric cancer cell lines to identify multiple opportunities for drug repurposing: Confirmatory screen for DAOY cells (AID 1347114). Note: nearly all actives have a fitted effect of over 65% in size. Note: potency is the fitted concentration of half-maximal effect. An outline of the steps: (§3)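 Viability measured as metabolically active cells via CellTiter-Glo luminescence following 48 hours of compound exposure, 11-point dilutions in confirmatory testing. 500-1,000 cells/well plated 5 hours before dosing; controls were DMSO and 2.3 µM bortezomib.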

Assay [17] in a line: qHTS of pediatric cancer cell lines to identify multiple opportunities for drug repurposing: Confirmatory screen for SJ-GBM2 cells (AID 1347116). Note: nearly all actives have a fitted effect of over 60% in size. Note: potency is the fitted concentration of half-maximal effect. An outline of the steps: as §3
The nature of assay [18]: qHTS of pediatric cancer cell lines to identify multiple opportunities for drug repurposing: Confirmatory screen for TC32 cells (AID 1347118). Note: potency is the fitted concentration of half-maximal effect. Put shortly:
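qHTS, TC32, 48 h drug treatment, CellTiter-Glo luminescence as a proxy for metabolically active cells; primary top concentration 46 µM (MIPE 11-pt, NPC 8-pt); confirmatory 11-pt.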

Assay [19] in a line: qHTS of pediatric cancer cell lines to identify multiple opportunities for drug repurposing: Confirmatory screen for MG 63 (6-TG R) cells (AID 1347119). Note: nearly all actives have a fitted effect of over 55% in size. Note: potency is the fitted concentration of half-maximal effect. Put shortly: as §1
Assay [20] is described as follows: qHTS of pediatric cancer cell lines to identify multiple opportunities for drug repurposing: Confirmatory screen for NB-EBc1 cells (AID 1347115).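 Note: cells exposed to compound for 48 h before the viability read; nearly all actives have a fitted effect of over 45% in size.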 Put shortly: as §1

SMILES strings stand for the structures. Results filed as inconclusive are left out. Calls of active or inactive are those of the source. Calls come from the whole dose curve; as a rule, active = well fitted curve in the direction sought with a large enough effect; inconclusive = small, poorly fitted or top-dose-only effect, or another doubt; inactive = no such curve, though single readings can be large; an effect the other way counts as inactive or inconclusive.

In the case of `Cc1cnc(NC(=O)Nc2cc(Br)c(C)cc2OC[C@@H]2CNCCO2)cn1`, the Potency entry in assay [1], in [2], in [4], in assay [5] and in assay [6] was “inactive” each time. Also, the Potency in [3] is 1.37 µM (active).

Take `O=C(C[C@@H]1CC=CCCC(=O)O[C@H](c2ccccc2)CNC1=O)NCc1ccc(Cl)cc1`: the Potency entry in assay [1], in assay [2], in [3], in assay [7], in assay [8] and in assay [5] was “inactive” in each case. Further, the Potency result in assay [6] is “inactive”.

As for `O=C(Nc1cc2cc[nH]c2cn1)c1ccccc1`, the Potency in assay [1] was 6.85 µM (active); in assay [2] it was 11.8 µM (active); in assay [3] it was 10.9 µM (active); in [4] it was 14800 nM (active); in assay [6], 18700 nM (active); in [9], 10400 nM (active). In addition, the Potency in assay [10] was 1650 nM (active); in assay [11] it was 14.7 µM (active); in assay [12], 14700 nM (active); in assay [13], 9270 nM (active); in assay [14] it was 14.7 µM (active).

As for `CCCCCCCCCCCCc1ccc(S(=O)(=O)Nc2nncs2)cc1`, the Potency entry in assay [1], in [2], in [4], in assay [7], in [8] and in [5] was “inactive” in each case.

Consider `N#CNC(=NCCCCCCOc1ccc(Cl)cc1)Nc1ccncc1`, for which the Potency in assay [1] is 0.544 µM (active); in assay [2] it was 0.0187 µM (active); in assay [3], 21.7 µM (active); in assay [4], 5.9 nM (active); in [5], 0.0059 µM (active); in assay [6], 5.9 nM (active). Besides, the Potency in assay [9] is 14.7 nM (active); in [10], 11.7 nM (active); in [15], 14.7 nM (active); in assay [12] it was 11.7 nM (active); in assay [16], 165 nM (active); in assay [17], 41.4 nM (active). Also, the Potency in assay [13] was 18.5 nM (active). In assay [8], the Potency result is “inactive”.

Turning to `COc1ccc2c(c1OC)C(=O)OC2[C@H]1c2c(cc3c(c2OC)OCO3)CCN1C` (stereo partly specified), the Potency is 1.09 µM (active) in assay [1], 0.137 µM (active) in [3], 372 nM (active) in assay [4] and 469 nM (active) in [6]. The Potency entry in [2], in assay [9], in assay [11], in assay [12], in assay [17] and in assay [13] was “inactive” throughout. Also, in assay [14], the Potency entry was “inactive”.

Regarding `CCOC(=O)C1=C(C)NC(=S)NC1c1cccc(O)c1` (stereo unspecified), the values for the Potency in assay [1], in assay [3] and in [18] were 0.137 µM (active), 0.0968 µM (active) and 3.69 µM (active), respectively. The Potency result in [2], in assay [8], in assay [5], in assay [11], in assay [12] and in [19] was “inactive” in each case. For the same compound, the Potency entry in [14] is “inactive”.

For `CN1CCCN(C(=O)c2cccc(-c3ccc(C=C4C(=O)Nc5ccc(Cl)cc54)o3)c2)CC1`, the Potency was 24.3 µM (active) in assay [1]; 7.43 µM (active) in assay [2]; 13.7 µM (active) in assay [3]; 33200 nM (active) in assay [4]; 18.7 µM (active) in [5]; 18700 nM (active) in assay [6]. Also, the Potency result in assay [8] was “inactive”.

For `COc1ccc(C=Cc2cc(OC)c(OC)c(OC)c2)cc1NC(=O)[C@H](N)CO`, the Potency in assay [1] is 0.0086 µM (active); in [3], 0.0137 µM (active); in assay [4], 6.6 nM (active); in assay [10], 104 nM (active); in [11] it was 0.117 µM (active); in assay [12] it was 414 nM (active). Further, the Potency in [17] was 827 nM (active); in assay [13], 73.7 nM (active); in assay [18] it was 0.0465 µM (active); in assay [19] it was 46.5 nM (active). The Potency entry in assay [2], in [5] and in assay [14] was “inactive” each time.

As to `CC(Cc1ccc(O)c(O)c1)(NN)C(=O)O` (stereo unspecified), the Potency result in [1], in assay [2], in assay [3], in assay [7] and in assay [8] was “inactive” each time.

With `O=c1[nH]c(=O)n([C@H]2C[C@@H](O)[C@@H](CO)O2)cc1C=CBr`, the Potency entry in assay [1], in [2], in [3], in assay [4], in assay [8] and in [5] was “inactive” each time. Also, the Potency entry in assay [6] is “inactive”.

On to `Cc1[nH]c(C=C2C(=O)Nc3ccccc32)c(C)c1CCC(=O)O`, for which the Potency in [1] was 7.69 µM (active); in assay [2], 23.5 µM (active); in assay [3] it was 1.22 µM (active); in [4], 18700 nM (active). The Potency result in assay [8], in assay [9], in assay [10], in assay [11], in assay [12] and in assay [16] was “inactive” in each case. Also, the Potency result in assay [20], in assay [13], in [18], in assay [19] and in [14] was “inactive” throughout.

With `C=CC(=O)Nc1cccc(Nc2nc(NC3CCC(N(C)C)CC3)nc3c2ncn3C(C)C)c1` (stereo unspecified), the Potency in [1] was 0.0385 µM (active); in [2], 0.418 µM (active); in assay [3], 0.0385 µM (active); in [4], 83.3 nM (active); in assay [8], 2.35 µM (active); in assay [6], 20.9 nM (active). Moreover, the Potency was 414 nM (active) in assay [9]; 737 nM (active) in assay [10]; 2610 nM (active) in [15]; 1.17 µM (active) in assay [11]; 827 nM (active) in assay [12]; 3290 nM (active) in [16]. The Potency is 4650 nM (active) in assay [17], 827 nM (active) in [13] and 3690 nM (active) in assay [19]. The Potency entry in [5] and in assay [14] was “inactive” in each case.

On to `CC(C)(O)CC[C@@H](O)[C@](C)(O)[C@H]1CC[C@@]2(O)C3=CC(=O)[C@@H]4C[C@@H](O)[C@@H](O)C[C@]4(C)[C@@H]3CC[C@]12C`, for which the Potency entry in [1], in [2], in assay [3], in assay [7], in [8] and in assay [5] was “inactive” each time. Also, the Potency entry in assay [6] is “inactive”.

On to `C#C[C@]1(O)CC[C@@H]2[C@@H]3CCC4=CC(=O)CC[C@@H]4[C@H]3CC[C@@]21CC`, for which the Potency entry in assay [1], in assay [2], in assay [4], in assay [7] and in assay [8] was “inactive” in each case.
